# Screens from PubChem.
# A selection: hits, their analogues and other compounds. The true share with any hit is near 11%.
# hNpr1 antagonist: Natriuretic polypeptide receptor (hNpr1) antagonism - Primary qHTS | HEK293 hNpr1 GloSensor cGMP, ANP-stimulated luminescence | Potency, µM (series often up to 46.3 µM), inactives show top-dose activity change, negative = inhibition, hits mostly inhibitors | 1.6% of 76,000 active | AID 1347048, 2019 | Atrial natriuretic peptide receptor 1 (Homo sapiens), P16066; calls by dose curve; also: nearly all actives have a fitted effect of over 60% in size
#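 Compound pre-incubated 30 min at room temperature on GloSensor-loaded HEK293 cells stably carrying hNpr1 and the pGS-40F cGMP biosensor. Stimulation uses hNppA at 0.1 nM final; luminescence is taken at baseline and 20 min post-agonist.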
# 3T3 cytotox: Cytotoxic Profiling in NIH 3T3 Cell Line of Diverse Libraries Using Quantitative High-Throughput Screening; NIH 3T3 viability, CellTiter-Glo ATP luminescence, 48-72 h; AID 1345082, 2018; 4.3% of 94,000 active; Potency, µM (highest dose often 96.7 µM), for the others: at the top dose activity change, negative = cytotoxicity, hits mostly inhibitors; also: nearly all actives have a fitted effect of over 55% in size
#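 First NIH 3T3 cells are plated at 400 cells/well; next compound is pinned in; then plates incubate 48 or 72 hr at 37 °C; finally CellTiter-Glo is added and luminescence read after 10 min.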
# HEK293 tox: Cytotoxic Profiling in HEK 293 Cell Line of Diverse Libraries Using Quantitative High-Throughput Screening; AID 1345083, 2018; HEK 293 viability, ATP luminescence (CellTiter-Glo), 48-72 h; Potency, µM (doses to about 115 µM), without a hit: at the top dose activity change, negative = cytotoxicity, actives largely listed as inhibitors; 6.6% of 94,000 active; also: nearly all actives have a fitted effect of over 60% in size
#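 Cells seeded first (HEK 293, 250 cells/well), then compound added by pintool. Incubation ran 48 or 72 hr at 37 degree Celsius. CellTiter-Glo was added and luminescence imaged after 10 min at room temperature.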
# Luciferase inh: Firefly luciferase inhibition profiling of diverse chemical library using quantitative high-throughput screening; Luciferin 4-monooxygenase (Photinus pyralis), P08659; purified P. pyralis luciferase, luminescence, biochemical; Potency, µM (top dose mostly 115 µM), most hits filed as inhibitors; 2.5% of 76,000 active; AID 1347043, 2019; also: nearly all actives have a fitted effect of over 65% in size
#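 Luminescence read by CCD imaging after purified firefly luciferase (10nM final) was added to substrate buffer holding 10uM D-luciferin and 10uM ATP, pH 7.5, pre-dosed with compound.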
# * hit, by the source's call; i = inactive; ? = inconclusive; nt = not tested or not shown; ! = not active in a repeat; [ ] = another dose, or the depositor's remark. Unless noted, calls follow the shape of the dose curve; as a rule, active = well fitted curve in the direction sought with a large enough effect; inconclusive = small, poorly fitted or top-dose-only effect, or another doubt; inactive = no such curve, though single readings can be large; an effect the other way counts as inactive or inconclusive. % is scaled to controls: 0 for no effect and ±100 for the full control effect; potency is read from the fitted curve at half-maximal effect.
SMILES,hNpr1 antagonist,3T3 cytotox,HEK293 tox,Luciferase inh
Cc1nc(C(F)(F)F)nc(N2CCOC(c3ccc(F)cc3)C2)c1C (centres undefined),-24%,?,?,i
c1ccc(-c2nnc3ccc(N4CCc5ccccc5C4)nn23)nc1,4%[70.6 µM],?,71µM*,i
CC1=C[C@@H](CNC(=O)CC(C)(C)CC(=O)O)[C@H](C(C)C)C[C@H]1Cc1nc2ccccc2n1C,7%,?,-18%,i
COc1ccc(Cn2c(-c3ccccc3)nc(C)c(CCO)c2=O)cc1F,1%,?,?,i
O=C(c1ccccc1F)N1CCn2c(nnc2-c2ccccc2)C1,0%[70.6 µM],-22%[138 µM],-16%[172 µM],i
C[C@H]1CCCN1C(=O)c1nnc(COc2cccc(C(F)(F)F)c2)n1-c1cccnc1,0%[70.6 µM],100µM*,?,i
CCC(=O)N1CCN(c2nc3c(s2)CC(C(=O)Nc2ccc(C(C)C)cc2)CC3)CC1 (centres undefined),?,?,35µM*,i
NC(=O)c1cccc(CN2CCC3(CC2)Cc2ccccc2N(C(=O)c2ccc(Cl)cc2)C3)c1,nt,?,40µM*,nt
CC(=O)N1CCN(C(=O)C2CCCN(Cc3cccc(-c4ccc(F)cc4F)c3)C2)CC1 (centres undefined),nt,-27%,?,nt
CN(C)CCNC(=O)C(C)(C)Oc1nn(CCOc2ccccc2)c2ccccc12,-15%[70.6 µM],25µM*,89µM*,i
COc1cccc(-c2ccc(CN3CCCC3C(=O)NCC3CC3)cc2)c1 (centres undefined),nt,?,45µM*,nt
COc1ccc(-n2cc(CN3CCC(CO)CC3)c(-c3cccc(F)c3)n2)cc1,3%,79µM*,?,i
CCC1Oc2ccc(NC(=O)COc3ccccc3)cc2CN(Cc2cccc(OC)c2)C1=O (centres undefined),-3%,?,45µM*,i
COc1cc(Cl)c(C)cc1NC(=O)Cn1cccc1-c1nc(-c2ccc3c(c2)OCO3)no1,2%,-16%,-20%,i
Cc1noc(C)c1-c1cnc(Nc2ccc(F)cc2)c2c1CCO2,6%[70.6 µM],?,?,i
COc1ccc(C(=O)N2CCC(Oc3nccnc3N(C)C)C2)c(OC)c1 (centres undefined),0%,i,?,20µM*
c1ccc(CCN2CCNc3cc(Nc4ccc(N5CCOCC5)cc4)ncc3C2)cc1,-5%[70.6 µM],35µM*,50µM*,i
Cn1nc(C2CC2)cc1NC(=O)c1ccc(Cl)nc1,nt,-26%[138 µM],-6%[172 µM],nt
O=C(c1ccccc1)N1CCCC(n2cc(-c3nc(-c4ccccc4)no3)nn2)C1 (centres undefined),13µM*,?,?,?
Cc1c(-c2ccccc2)[nH]c2c(CNC(=O)c3ccc(=O)n(C)n3)cc(Cl)cc12,11µM*,?,28µM*,?
CNC(=O)c1cc(C2CC2)nc2onc(C3CCN(C(=O)c4ccc(OC)cc4)C3)c12 (centres undefined),nt,-20%,?,nt
O=C(c1ccc(F)cc1)N1CCC(C(=O)N2CCC(N3CCOC3=O)CC2)CC1,nt,-26%,-3%,nt
O=C1Nc2ccccc2C(=O)N2CC[C@H](NS(=O)(=O)c3cccs3)[C@@H]12,6%[70.6 µM],-22%[174 µM],-11%[172 µM],i
COc1ccccc1-c1cccc(C(=O)N2CCC[C@H]2C(=O)NCc2cccs2)c1,nt,-24%,79µM*,nt
O=C1c2cnc(-c3cccc(CO)c3)nc2OCCN1Cc1ccccc1,-14%[70.6 µM],?,?,18µM*
SMILES,hNpr1 antagonist,3T3 cytotox,HEK293 tox,Luciferase inh
COC(=O)N1CCCN(c2nccc(Nc3ccc(C)cc3)n2)C1,nt,35µM*,50µM*,nt
CC(=O)N1CCC(N2C[C@H](O)C[C@H]2c2nc(-c3ccc(C(F)(F)F)cc3)no2)CC1,-10%[70.6 µM],?,71µM*,?
CC(C)CN1C(=O)c2cccn2CC1CNC(=O)c1ccc2ccccc2n1 (centres undefined),-6%,?,?,?
CC(=O)N1CCN(C(=O)c2ccc3nnc(C(C)(C)C)n3c2)CC1,nt,-19%[138 µM],i,nt
COc1ccc(OC)c(C(O)Cn2ccn3nc(-c4cccs4)cc3c2=O)c1 (centres undefined),-14%,?,35µM*,i
CCOC1CCOC2(CCN(C(=O)c3cccs3)CC2)C1 (centres undefined),nt,i,3%,nt
CC(C)c1cccc(NC(=O)CN2C(=O)NC(c3ccccc3Cl)C3=C2COC3=O)c1 (centres undefined),-23%,?,40µM*,?
CCOc1cc(C)c(CN2CCCC(O)(CN(C)C)C2)cc1C(C)C (centres undefined),1%,40µM*,35µM*,i
CN(C)C[C@@H]1CN(S(C)(=O)=O)C[C@H]1NC(=O)c1ccc(Cl)cc1,10%,-10%,-29%,i
CNC(=O)CCn1ncc2cc(OC3CCc4cccc(-c5ccccc5)c43)ccc21 (centres undefined),-24%[70.6 µM],?,?,i
COc1ccc(CC(=O)NC2CCN(c3cc(-c4ccc(Cl)cc4)[nH]n3)C2)cc1 (centres undefined),-30%,?,28µM*,i
COc1cccc(C(=O)N2CCN(c3ccc4ncc(-c5cccc(C(F)(F)F)c5)n4n3)CC2)c1,nt,11µM*,?,nt
O=[S+]([O-])(NC1CCCN(Cc2ccc(-c3cncnc3)cc2)C1)c1ccccc1 (centres undefined),nt,-19%,?,nt
CC(C)c1nc2c(c(-c3ccc(O)cc3)n1)CCN(Cc1ccccc1)CC2,16%,?,?,i
Cc1ccccc1CN1Cc2nc(Nc3ccccc3)ccc2OCC1=O,-21%[70.6 µM],?,71µM*,i
COc1ccccc1-c1ccc(CN2CCCCC2C(=O)NC2CCCCC2)cc1 (centres undefined),nt,45µM*!,22µM*!,nt
CC(C)(C)CC(=O)N1CC[C@H]2NC(=O)N(c3ccc(Oc4ccccc4)cc3)C(=O)[C@H]21,2%[70.6 µM],1%[174 µM],4%[172 µM],i
Cc1ccc(CCNC(=O)C2CCN(C(=O)c3nnn4c3COC(c3ccc(C)cc3)C4)CC2)cc1 (centres undefined),1%,-11%,-9%,8.9µM*
COc1ccc(C(=O)N[C@@H]2CN(Cc3ccccc3)C[C@H]2CN(C)C)cc1F,nt,20µM*,6.3µM*,nt
CC(C)NC(=O)c1ccccc1OCC1CCCN(Cc2ccc(Br)o2)C1 (centres undefined),-13%,?,?,i
O=C(Nc1ccc([C@@H](O)[C@H]2COCC(=O)N2Cc2ccccc2)cc1)c1ccc(F)cc1,-9%[70.6 µM],?,100µM*,i
O=C(c1ccccc1F)N1CCCC(Cc2nc(C3CCOCC3)no2)C1 (centres undefined),5%,-7%,-2%,i
COc1cc(C(=O)NC2CCCc3c2[nH]c2ccccc32)cc(OC)c1OC (centres undefined),3%,?,?,i
Cc1ccc(-c2cc3c(=O)n(CCNC(=O)Cc4ccsc4)ccn3n2)cc1C,-16%,?,?,5µM*
CCCCn1c(=O)c(C(=O)N2CCN(C(=O)C3CC3)CC2)nc2cccnc21,nt,-21%,-6%,nt
O=C(OCc1ccccc1)N1CCOCC12CCN(Cc1c[nH]c3ccccc13)CC2,-21%[70.6 µM],35µM*,56µM*,i
